The full list was thinned out, with hits kept by preference.
AmpC detergent = qHTS Inhibitors of AmpC Beta-Lactamase (assay with detergent); actives 0.041% (n = 370,000); P00811; AmpC hydrolysis of nitrocefin, absorbance 480 nm, 0.01% Triton; Potency, µM (doses to about 114 µM), inactives show at the highest dose activity change, negative = inhibition, actives largely listed as inhibitors; AID 485294, 2010;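 note: potency is the fitted concentration of half-maximal effect; 0% = no-compound wells and -100% = no-enzyme wells; nearly all actives have a fitted effect of over 25% in size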
Target sequence (P00811 whole entry, looked up): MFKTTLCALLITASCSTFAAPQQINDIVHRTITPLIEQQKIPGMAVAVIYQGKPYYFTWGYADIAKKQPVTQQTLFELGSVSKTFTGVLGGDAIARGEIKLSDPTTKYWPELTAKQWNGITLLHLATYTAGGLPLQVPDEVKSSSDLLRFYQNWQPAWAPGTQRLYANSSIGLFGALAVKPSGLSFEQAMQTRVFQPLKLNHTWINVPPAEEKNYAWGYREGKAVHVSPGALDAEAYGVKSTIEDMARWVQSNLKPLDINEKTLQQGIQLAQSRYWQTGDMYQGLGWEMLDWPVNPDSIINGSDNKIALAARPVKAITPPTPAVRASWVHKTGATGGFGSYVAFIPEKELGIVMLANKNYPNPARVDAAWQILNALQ
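AmpC (5.3 nM in the dispensed reagent) in 20 mM phosphate pH 7.0 with 0.01% (detergent screen) or 0.0001% Triton X-100 was preincubated with compounds for 15 min at room temperature. Nitrocefin was then added from an 800 uM solution, and hydrolysis was followed at 480 nm.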
AmpC no deterg = qHTS Inhibitors of AmpC Beta-Lactamase (assay without detergent). P00811. AmpC nitrocefin hydrolysis, absorbance 480 nm, 0.0001% Triton. Potency, µM (highest dose often 57.1 µM), for the others: top-dose activity change, negative = inhibition, usual class: inhibitors. actives 0.52% (n = 330,000);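 note: potency is the fitted concentration of half-maximal effect; plate controls were no compound for no effect and no enzyme for full effect; nearly all actives have a fitted effect of over 20% in size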
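AmpC (5.3 nM in the dispensed reagent) in 20 mM phosphate pH 7.0 with 0.01% (detergent screen) or 0.0001% Triton X-100 was preincubated with compounds for 15 min at room temperature. Nitrocefin was then added from an 800 uM solution, and hydrolysis was followed at 480 nm.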
NS1 function inh = qHTS Assay for Inhibitors of Influenza NS1 Protein Function; actives 0.4% (n = 270,000); Potency, µM (doses to about 46.1 µM), for the others: top-dose activity, positive = more growth; calls by dose curve; note: potency is the fitted concentration of half-maximal effect; actives are rising curves; nearly all actives have a fitted effect of over 50% in size
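Compounds were scored for reversing the slow growth caused by influenza A NS1 in S. cerevisiae, measured by optical density at 600 nm. Assay medium contained 2% galactose at pH 6.0; NS1-free yeast of the same strain were the positive control.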
Shiga inhibitor = A qHTS for Small Molecule Inhibitors of Shiga Toxin; Vero cells, Shiga toxin protein synthesis inhibition reporter; inhibition, % at 38.7 µM; actives 9.2% (n = 290,000); AID 2315, 2010; in the data active = inhibition mostly above about 28%, no sharp cut-off; inactive = mostly below about 43%; note: 0% is about no effect
Cycloheximide cs = Cycloheximide Counterscreen for Small Molecule Inhibitors of Shiga Toxin; cell reporter, cycloheximide protein synthesis inhibition counterscreen; max response, %; actives 12% (n = 300,000); in the data active = max response mostly above about 13%, no sharp cut-off; inactive = mostly below about 14%; note: read at 38.3 µM for the half of the compounds with a filed dose; 0% is about no effect
* hit, by the source's call; ? = inconclusive; . = no result shown; [ ] = dose if it differs, or a comment. Unless noted, calls come from the whole dose curve; as a rule, active = well fitted curve in the direction sought with a large enough effect; inconclusive = small, poorly fitted or top-dose-only effect, or another doubt; inactive = no such curve, though single readings can be large; an effect the other way counts as inactive or inconclusive.

SMILES	AmpC detergent	AmpC no deterg	NS1 function inh	Shiga inhibitor	Cycloheximide cs
Cc1cccc(-c2nnn(Cc3nnc(NC(=O)c4ccccc4)s3)n2)c1	-4.7%	-29.0%	-1.2%	-3.4	-1.6
O=C(O)c1cc(/C=C/c2ccc(N3CCOCC3)c([N+](=O)[O-])c2)nc2ccccc12	?	-21.6%	?	-9.4	-3.9
CCOC(=O)c1cnc(SC)nc1Sc1cc(Cl)ccc1Cl	-7.6%	18.4%	4.4%	-23.4	8.1
O=C(NC(=S)NCCCN1CCOCC1)c1ccc(Br)cc1	9.2%	4.8%	.	25.3	21.3*
Cn1cnnc1SCC(=O)NC1CCCN(Cc2ccccc2F)C1 (stereo not drawn)	-6.6%	-17.5%	1.0%	10.6	-3.2
CC1(C)CC(=O)c2sc(N3CCCCC3)nc2C1	?	-28.5%	4.6%	92.0*	28.6*
CC(C)c1nc2ccc(C(=O)NCc3ccc(F)cc3)cc2o1	1.3%	.	.	.	.
COC(=O)c1c(NC(=O)/C(C#N)=C/c2ccccc2)sc2c1CCC2	14.1%	.	.	.	.
CCN1CCN(CCCNC(=O)c2cc3c(=O)n(C)c4ccccc4c3s2)CC1	5.6%	.	.	.	.
Cc1nc(N)sc1C(=O)Nc1ccccc1	5.4%	-9.1%	-0.8%	67.8*	35.5*
COc1ccc(C(OCCN2CCC[C@H](C(=O)O)C2)(c2ccc(OC)cc2)c2ccc(OC)cc2)cc1	.	.	.	2.8	-6.1
COC(=O)c1sccc1N/N=C/c1cccc(OC)c1O	-15.1%	5.1%	7.2%	50.3	19.4*
CCc1sc(C(=O)Nc2ncccc2O)cc1C	1.4%	37.6%	-21.7%	45.6*	36.4*
COC(=O)c1ccc(NC(=O)c2cccc(Cl)c2)o1	-14.4%	-8.0%	-32.3%	58.3*	24.2*
O=C(/C=C/c1ccco1)Nc1ccc(C(=O)N2CCOCC2)cc1	-2.3%	-16.7%	8.7%	26.4	11.5
CCn1nc(C)c(/C=N/NC(=O)Cn2nccc2C)c1C	-11.1%	-31.2%	2.0%	71.7*	37.4*
CN(C)C(=O)/N=N/C(=O)N(C)C	.	.	0.0%	.	.
COCCn1ccc2c(OCC(=O)Nc3ccccc3F)cccc2c1=O	0.9%	.	.	.	.
CCC1CCCCN1C(=O)CSc1nnc(-c2ccc(Cl)cc2)o1 (stereo not drawn)	?	-19.9%	-3.2%	-3.5	-4.4
COc1ccc(S(=O)(=O)NCCc2sc3nc(-c4ccc(C)cc4)nn3c2C)cc1F	3.5%	.	.	.	.
COc1ccc(C(=O)N/N=C/C(=O)c2ccccc2)cc1	-0.3%	-30.0%	-12.3%	49.5*	43.2*
CCN(CC)c1ccc(NC(=O)c2cccc(C)c2OC)c(C)c1	-7.1%	3.2%	-8.7%	86.6*	65.0*
c1cncc(-c2nc3ccccc3o2)c1	2.5%	2.1%	-5.8%	39.5	20.9*
Cc1ccc(-n2nnnc2C(=Cc2ccc(N(C)C)cc2)c2nnnn2-c2ccc(C)cc2)cc1	-1.9%	-21.5%	23.3%	-33.1	-2.4
Cc1cc(C(=O)N/N=C/c2c(C)[nH]c3ccccc23)n[nH]1	3.2%	-27.3%	3.0%	27.0	6.8
SMILES	AmpC detergent	AmpC no deterg	NS1 function inh	Shiga inhibitor	Cycloheximide cs
CCOC(=O)C1(CCCc2ccccc2)CCN(C(=O)c2ocnc2C)CC1	1.4%	159.3%	-10.5%	-1.2	7.5
COc1cc2c(cc1NC(=O)Nc1ccc(C)cc1)oc1ccccc12	-0.7%	-43.1%	-55.6%	27.6	19.1*
Cc1ccccc1CNC(=O)C(C)n1nc(C)n2c(cc3occc32)c1=O (stereo not drawn)	-3.4%	.	.	.	.
COc1ccccc1OC(C)C(=O)N(Cc1ccco1)C1CCS(=O)(=O)C1 (stereo not drawn)	?	-5.4%	-7.5%	24.7*	14.1*
Cc1cccc(-n2nc([N+](=O)[O-])c(=NC3CCN(Cc4ccccc4)CC3)n2O)c1	3.4%	2.1%	-1.9%	-9.0	-1.0
Cc1cc(C(=O)Nc2cccc(O)c2)co1	7.5%	-8.1%	1.4%	73.7	32.5*
Cn1cc(Br)c(C(=O)NNC(=O)Nc2ccccc2C(F)(F)F)n1	5.5%	-5.8%	1.2%	50.7	26.2*
COc1ccc(OC)c2nc(-c3ccncc3)ccc12	-15.8%	-3.1%	-1.5%	8.5	15.0*
CCCCNC(=O)N1CCc2ccccc2C1	?	3.4%	-9.7%	13.7	2.6
O=C(Nc1cccc2ccccc12)c1ccc([N+](=O)[O-])o1	-6.3%	-30.9%	-141.7%	31.0*	31.0*
O=C(NCC(c1cccnc1)N1CCOCC1)Oc1ccccc1 (stereo not drawn)	-4.0%	-19.3%	-7.9%	74.7*	23.7*
CCOC(=O)c1c(NC(C)=O)sc(/C(C)=N/Nc2ccc(C(=O)O)cc2)c1C	-6.1%	-40.3%	-1.7%	58.7*	70.4*
COc1cccc2cc(-c3nc4ccccc4[nH]3)c(=O)oc12	-8.9%	-12.5%	-11.2%	.	32.0*
CC(C)(O)c1[nH]c2cc(C(F)(F)F)ccc2c1C(C)(C)O	?	130.5%	-20.7%	37.1*	8.8
Cc1oc2ncn(C)c(=O)c2c1C(=O)NCCCN1CCCCC1C (stereo not drawn)	5.8%	.	.	.	.
COc1cccc2cc(C(N)=O)oc12	-14.8%	-18.8%[2.29 µM]	4.8%	-20.0	12.8
CCC1CC=CC2C1C(=O)N(Cc1ccccc1)C2c1cccc([N+](=O)[O-])c1 (stereo not drawn)	.	.	.	36.7	37.5
CCN(CC)CCNc1ncnc2c1[nH]c1ccc(OC)cc12	3.6%	59.1%	-0.8%	-7.5	-1.6
O=C(CSCc1cccc(Cl)c1)Nc1ccccc1-c1ccccc1	1.8%	1.0%	-7.5%	-10.1	-1.8
COc1ccc(-c2nc3cc(C)ccn3c2NCc2ccc3c(c2)OCO3)cc1	4.8%	-17.6%	-4.2%	133.4*	27.2*
CCc1cc(=O)oc2c3c(cc(OCC(=O)NCc4ccco4)c12)OC(C)(C)CC3	?	19.7%	-1.8%	34.4*	33.2*
CC(CN1C(C)CCCC1C)OC(=O)c1ccc(F)cc1 (stereo not drawn)	-10.4%	46.5%	3.7%	-18.2	-2.9
Nc1nc(-c2cc(O)ccc2[N+](=O)[O-])cc(-c2ccccc2)c1[N+](=O)[O-]	-11.7%	-28.7%	4.0%	-10.2	-3.4
CCOc1ccc(N(CC(=O)Nc2ccc(C)c(C)c2)S(=O)(=O)c2c(C)[nH]c(=O)[nH]c2=O)cc1	8.7%	-26.6%	-11.3%	25.0	5.5
Cc1ccc(F)c(NC(=O)c2ccc(Cn3cc(Cl)cn3)cc2)c1	-8.7%	-10.2%	-33.3%	37.4	39.5*
SMILES	AmpC detergent	AmpC no deterg	NS1 function inh	Shiga inhibitor	Cycloheximide cs
O=C(COc1ccc(-c2nnco2)cc1)NCc1ccccc1Cl	-6.2%	-14.6%	4.2%	1.4	-0.3
COc1ccc(CN2c3c(Br)cccc3C(=O)CS2(=O)=O)cc1	.	12.6µM*	.	.	.
CC1CCN(c2ccc(C(=O)O)cc2N)CC1	?	-18.2%	-0.4%	-13.6	25.4*
CCN(CC)S(=O)(=O)c1cccc(NC(=O)CCNC(=O)c2ccc([N+](=O)[O-])cc2)c1	2.2%	-3.6%	-41.9%	48.3*	13.8*
Cc1cc(Cl)ccc1OCc1cn2cccnc2n1	?	-4.6%[11.4 µM]	.	84.1*	50.6*
CCOc1ccc(NC(=O)CN(C)C(=O)c2c(C)nn(-c3ccccc3)c2Cl)cc1OCC	?	53.9%	.	.	.

Screens from PubChem BioAssay.
